# Source: PubChem
# Only some compounds are listed: those with a hit (about 19% of all), similar ones and a draw of the others.
# IL1B secr inh = blocks inflammasome-driven IL-1 beta release; THP-1 LPS/ATP IL-1B secretion, AlphaLISA, 16 h; hits give low values; activity change, % at 57.5 µM; 360,000 tested, 4.7% active; in the data active = activity change below about -50%; inconclusive = mostly about -30% to -49%; note: % is set by controls: 0 for no effect and ±100 for the full control effect
#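 Secreted IL-1B measured by AlphaLISA bead assay after 16 h compound exposure of THP-1 cells; compounds (final up to 57.5 uM) added 1 h before LPS (250 ng/mL) and ATP (1.25 mM) stimulation; lower signal means less secretion.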
# TDP1 cell CPT = growth inhibition of DT40 Tdp1-/-;hTDP1 cells with camptothecin (screen for TDP1 inhibitors); chicken DT40 Tdp1-/-;hTDP1 cells + 20 nM CPT, ATP luminescence, 48 h; Potency, µM (doses to about 46.2 µM), for inactives: top-dose activity change, negative = growth inhibition, actives largely listed as inhibitors; 420,000 tested, 12% active; AID 686979; note: potency is the fitted concentration of half-maximal effect; % is set by controls: 0 for no effect and ±100 for the full control effect; nearly all actives have a fitted effect of over 55% in size
#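 Chicken DT40 Tdp1-/- cells stably complemented with human TDP1 were seeded at 400 cells/well in medium containing 20 nM camptothecin, exposed to pin-transferred compounds, and grown at 37 °C for at least 48 hr. Viability was read as ATP luminescence.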
# DT40 TDP1 no CPT = qHTS for Inhibitors of human tyrosyl-DNA phosphodiesterase 1 (TDP1): qHTS in cells in absence of CPT | DT40 Tdp1-/- hTDP1 cells, no CPT, ATP luminescence, 48 h | Potency, µM (titrated, usually from 46.2 µM), for inactives: at the top dose activity change, negative = growth inhibition, most hits filed as inhibitors | 420,000 tested, 15% active | AID 686978, 2013; note: potency is the fitted concentration of half-maximal effect; % is set by controls: 0 for no effect and ±100 for the full control effect; nearly all actives have a fitted effect of over 55% in size
#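 Growth kinetics read by CellTiter-Glo luminescence after ≥48 hr at 37 °C. Cells: DT40 Tdp1-/- stably carrying human TDP1, 400 per well, compound exposure in the absence of CPT (DMSO vehicle).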
# MCF10A rereplic = induces DNA re-replication in MCF 10a normal breast cells; MCF 10A DNA re-replication, Hoechst nuclear intensity, 48 h; Potency, µM (top dose mostly 46.1 µM), for the others: top-dose activity, positive = re-replication, actives largely listed as activators; 350,000 tested, 2.9% active; note: potency is the fitted concentration of half-maximal effect; % of control where 0% means no effect; nearly all actives have a fitted effect of over 50% in size
# SW480 rerep = DNA re-replication induction in SW480 cells; SW480 DNA re-replication, Hoechst DNA content imaging, 48 h; 340,000 tested, 1.8% active; Potency, µM (top dose mostly 46.1 µM), for inactives: at the top dose re-replication activation, actives largely listed as activators; note: potency is the fitted concentration of half-maximal effect; % of control where 0% means no effect; nearly all actives have a fitted effect of over 55% in size
#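 Readout is total intensity of Hoechst-stained nuclei, excited at 405 nm and collected at 500-530 nm. Compound treatment lasted 48 hr at 37 C in 5% CO2 before staining.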
# Chronic BCR inh = blocks chronic active B-cell receptor signaling | Potency, µM (titrated, usually from 46.1 µM), inactives show at the highest dose activity change, negative = inhibition, hits mostly inhibitors | 340,000 tested, 0.05% active | ABC-DLBCL IkBa-CBG/CBR reporter, luminescence ratio, 4 h; active = well fitted inhibition curve with a large enough effect in the signal ratio, with a control signal flat, not every such curve was filed as active; inconclusive = small, poorly fitted or top-dose-only effect, or effect the other way, or a change in a side signal; the % refers to the signal ratio;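 note: potency is the fitted concentration of half-maximal effect; plate controls were basal doxycycline-induced cells for no effect and cells given 10 µM MG132 for full effect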
#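 Doxycycline induced both beetle luciferases in TMD8 lymphoma cells; IKK-driven degradation limits the IkappaBalpha-fused green signal, while red luminescence normalises for cell number and nonspecific effects. Compounds tested up to 46 uM, 4 hrs.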
# An asterisk follows results filed as active; u = inconclusive; x = no result shown; [ ] = dose if it differs, or a comment. Unless noted, calls come from the whole dose curve; as a rule, active = well fitted curve in the direction sought with a large enough effect; inconclusive = small, poorly fitted or top-dose-only effect, or another doubt; inactive = no such curve, though single readings can be large; an effect the other way counts as inactive or inconclusive.
SMILES,IL1B secr inh,TDP1 cell CPT,DT40 TDP1 no CPT,MCF10A rereplic,SW480 rerep,Chronic BCR inh
COc1cccc(-c2nc(Cn3c(=O)cc(C)c4c(C)nn(-c5ccccc5)c43)c(C)o2)c1OC,x,8%,10%,x,x,x
CCOC(=O)c1cccc(Nc2ccc3cc(S(=O)(=O)N4CCCCC4)ccc3n2)c1,x,23µM*,21µM*,x,x,x
COc1ccc(CCNC(=O)CN2C(=O)C(=O)N(C3CCCC3)C2=O)cc1OC,2,-9%,12%,0%,-13%,4%
O=C(Cn1c(CO)nc2ccccc21)NCc1ccc2c(c1)OCO2,-9,-9%,-15%,-10%,-11%,1%
COCCOC(=O)c1c(NC(=O)COC(=O)Cc2cccc(OC)c2)sc(C(N)=O)c1C,22,-16%,-6%,-16%,-7%,-3%
O=C(NN1C(=O)/C(=C\c2cccnc2)SC1=S)C(c1ccccc1)c1ccccc1,7,u,26µM*,15µM*,-4%,8%
COc1ccc(OCC(=O)Nc2ccc(NC(=O)c3ccccc3Cl)c(OC)c2)cc1,u,-13%,2%,11%,-8%,-5%
N#CN1CCC(NS(=O)(=O)c2ccc(C(F)(F)F)cc2)C1 (stereo not drawn),x,x,x,u,-10%,2%
N#Cc1c(N)n(Cc2ccccc2)c(=O)c2cc([N+](=O)[O-])ccc12,-19,16µM*,18µM*,-1%,u,u
CCOc1ccc(NC(=S)NCCCc2ccccc2)cc1,-18,u,u,u,-5%,2%
COC(=O)c1ccc(C(C(=O)NC2CCCCC2)N(C(=O)Cc2cccs2)C2CC2)cc1 (stereo not drawn),21,8.2µM*,10µM*,4%,-25%,0%
COc1ccc(C2=NN(Cc3ccccc3)C3C(=O)NC(=O)C23)cc1 (stereo not drawn),-9,-12%,-12%,-5%,10%[1.84 µM],-1%
O=C(NCc1ccco1)C1CC(c2ccc(C(F)(F)F)cc2)=NO1 (stereo not drawn),10,13µM*,12µM*,u,u,x
Cc1ccc(S(=O)(=O)NC(=O)C2(C)CCN2C(=O)Cc2ccc(Cl)cc2Cl)nc1 (stereo not drawn),25,-25%,4%,x,x,x
Cc1ccc(NC(=S)NCc2ccc3c(c2)cc(C)n3C)c(C)c1,-2,23µM*,23µM*,u,-81%,-2%
CCn1c(=N)n(CC(=O)c2ccc(OC)c(OC)c2)c2ccccc21,2,u,u,-7%,-5%,u
Cc1cc(/C=N/n2cnnc2)c(C)n1-c1ccccc1,25,-25%,-10%,8%,-3%,-5%
CN(C(=O)c1ccc(NC(=O)Cc2ccc(NC(=O)C3CCN(C(=O)C4CCC4)CC3)cc2)cc1)C1CC1,u,-13%,-14%,20%,-7%,-3%
O=[N+]([O-])/C(C=Nc1ccccc1O)=C\Nc1ccccc1O,0,8.2µM*,16µM*,u,-6%,u
O=[N+]([O-])c1ccc(N=Nc2ncc[nH]2)cc1,-110*,0.92µM*,0.73µM*,u,u,u
CC(=O)Nc1ccc(O)c(-c2nc3ccccc3s2)c1,-13,-9%,u,-1%,-12%,u
CCNC(=S)N/N=C/c1ccccc1[N+](=O)[O-],29,23µM*,u,-7%,-3%,u
Cc1ccc(NC(=O)c2ccc3nsnc3c2)c(C)c1,-5,u,u,u,u,13%
CC(=O)N1c2ccc(S(=O)(=O)N3CCC(C(=O)NCc4ccccc4Cl)CC3)cc2CC1C (stereo not drawn),-6,-6%,u,-4%,2%,8%
CCN1C(=NCC(C)C)N[C@@H](c2cccc(C(F)(F)F)c2)C(C(=O)OC)=C1C,u,u,21µM*,-30%,-3%[9.22 µM],u
SMILES,IL1B secr inh,TDP1 cell CPT,DT40 TDP1 no CPT,MCF10A rereplic,SW480 rerep,Chronic BCR inh
CCOc1ccc(NS(=O)(=O)c2ccc3[nH]c4c(c3c2)CCCCC4)cc1,x,23µM*,18µM*,x,x,x
Cc1ccc(/C(N)=N/OC(=O)/C=C/c2ccccc2)cc1,-12,-25%,-7%,-1%,-4%,8%
Fc1ccc(-c2nc3nc4ccccc4nc3n2Cc2ccco2)cc1,-2,u,u,3%,4%,u
CC(C)NC(=S)N=Nc1c(O)[nH]c2ccc(C(C)C)cc12,0,5.8µM*,5.2µM*,4%,-40%,-11%
COc1cc(C(=O)NC2(C(F)(F)F)C(=O)NC(C)=C2C#N)cc(OC)c1OC (stereo not drawn),x,1%,-2%,x,x,-6%
COCCNC(=O)C1(C)CCN(Cc2ccccc2C#N)C1 (stereo not drawn),-2,-21%,5%,x,x,x
COc1ccc(/C=C2\Oc3cc(OCC(N)=O)ccc3C2=O)cc1OC,-2,u,u,1%,-13%,u
Cc1ccc(NC(=O)Cn2c(C)cc(C)c(C#N)c2=O)cc1,x,3%,-23%,x,x,x
Nc1c(C(=O)Nc2ccccc2)sc2nc(-c3ccco3)ccc12,-2,23µM*,18µM*,18µM*,u,u
CCOC(=O)C1CCCN(c2ncnc3c2oc2ccccc23)C1 (stereo not drawn),53,u,13µM*,5%,3%[9.22 µM],u
CN(C)c1ccc(CC(=O)N2CCCC(c3cc(C(=O)Nc4ccc5c(c4)OCO5)no3)C2)cc1 (stereo not drawn),-2,16µM*,13µM*,x,x,x
Cc1ccc(-c2nnc(-c3ccccc3S(=O)(=O)Cc3ccc(Cl)cc3)o2)cc1,0,u,23µM*,-8%,-7%,u
CCOc1ccc(C2CC(c3ccc(F)cc3)n3ncnc3N2)cc1 (stereo not drawn),-12,u,21µM*,6%,1%,1%
CCCCN(CC)CCCNC(=O)c1cc2c(=O)n(CC)c3ccccc3c2s1,-77*,u,u,u,u,u
